Measurements as given in PubChem BioAssay (NCI).
About 83,000 compounds went through this panel and 20% of them were active in at least one assay; those are over-represented in the sample as a whole.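 96-well plates, one dose, 48 hours. Percent growth reported; active if below 10.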 Values without a mark were called inactive. Active and inactive are the calls of the source.

Columns and labels:
Experiment in all cases: NCI-60 one-dose screen, 48 h (100 = growth as untreated, 0 = no growth, -100 = all killed)
Conditions in all cases: 10 µM unless noted
[1] = tested on: SK-MEL-2 melanoma
[2] = tested on: EKVX NSCLC
[3] = tested on: SN12C renal
[4] = tested on: UO-31 renal
[5] = tested on: TK-10 renal
[6] = tested on: ACHN renal
[7] = tested on: CAKI-1 renal
[8] = tested on: CCRF-CEM leukemia
[9] = tested on: MOLT-4 leukemia
[10] = tested on: A498 renal

| SMILES | growth [1] | growth [2] | growth [3] | growth [4] | growth [5] | growth [6] | growth [7] | growth [8] | growth [9] | growth [10] [%] |
| --- | --- | --- | --- | --- | --- | --- | --- | --- | --- | --- |
| N=C(N)c1ccc(-c2ccc(/C=C/c3ccccc3)s2)cc1 | 102% | 71.2% | -31.8% (active) | 63.1% | 98.5% | -5.84% (active) | 32.5% | 1.58% (active) | -21% (active) | – |
| NS(=O)(=O)Oc1ccc(-c2sc3cc(O)ccc3c2C(=O)c2ccc(OCCN3CCCCC3)cc2)cc1 | 84% | 72.3% | 69.1% | 43.6% | 72.4% | 60.9% | 49.3% | 25.9% | 11% | – |
| Cc1cn(C2CCCCC2)c(=O)[nH]c1=O | 127% | 121% | 108% | 99.8% | 99.8% | 103% | 119% | 117% | 96.6% | – |
| COc1ccc(/C=N/NC(=O)Cn2c(-c3ccc(S(C)(=O)=O)cc3)nc3cc(Cl)ccc32)cc1 | 21.2% | 25.3% | 27.3% | 43.2% | 36.8% | 30.3% | 42% | – | 12.9% | 21.4 |
| COc1ccc(C2CC(c3ccccc3)=NN2c2nc(C)c(C(C)=O)s2)cc1 (centres undefined) | 98.4% | 94.6% | 105% | 77.4% | 110% | 95.5% | 86.6% | 96.3% | 102% | – |
| O=C1C=CC(=Nc2cc(Br)c(O)c(Br)c2)C=C1 | 65.2% | 90.7% | 78.7% | 56.3% | 93.8% | 68.4% | 82.8% | 7.46% (active) | -28.9% (active) | – |
| COc1ccc2c(c1)/C(=C\c1sc(=S)[nH]c1O)C(C(=O)O)=N2 | 99.4% | 93.6% | 100% | 82.6% | 108% | 99.8% | 86.2% | 95.7% | 103% | – |
| c1ccc(-c2oc3ccccc3c2-c2ccccc2)cc1 | 92.9% | 96.6% | 92.2% | 86.4% | 110% | 97.3% | 69.4% | 86.1% | 54.9% | – |
| Cl.Fc1c[c-]c(-c2ccccn2)c(F)c1.[Pt].c1ccc([PH+](c2ccccc2)c2ccccc2[PH+](c2ccccc2)c2ccccc2)cc1 | -82.1% (active) | -94.8% (active) | -81.3% (active) | -98.8% (active) | -87.2% (active) | -100% (active) | -90.5% (active) | -43.6% (active) | -28.3% (active) | – |
| O=C1Nc2ccccc2/C1=N/N=C/c1c[nH]c2ccccc12 | 55.5% | 21.8% | 73.8% | 26.4% | 78.4% | 48.3% | 17.8% | 83.3% | 71.8% | – |
| COc1cc(-c2cc(-c3ccc(Nc4nc(Nc5ccccc5)nc(Nc5ccc(Cl)cc5)n4)cc3)nc(N)n2)cc(OC)c1OC | 59.5% | 59.4% | 70.7% | 43.1% | 91.3% | 59.7% | 60.7% | 28.2% | 38.4% | – |
